Laboratory results reported in the supplement of paper PMC12350171.
Where a name gives a salt, the structure may show the parent alone. A number with no mark means an inactive call.

Columns and labels:
Settings in all cases: 20 µM
[1] = tested on: Salmonella enterica typhimurium; assay: growth AUC normalised to DMSO control (fraction of control); higher = less growth inhibition, active = hit call of the paper
Summary of the method: (§1)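 Hemin and NAD were added to the medium for Haemophilus parainfluenzae. All pathogens, after two anaerobic passages, were inoculated at a starting OD578 of 0.01 into pre-reduced mGAM plates with 20 μM compound and 1% DMSO under breathable seals, and OD578 was read hourly for 24 h in three biological replicates. AUC of each growth curve was obtained with the trapezoidal rule up to the exponential-to-stationary transition and normalised to DMSO controls from the same plate.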

Shigella flexneri = assay: as above
Summary of the method: as §1

Vibrio cholerae = assay: as above
Summary of the method: as §1

[2] = tested on: Yersinia pseudotuberculosis; assay: as above
Summary of the method: as §1

P. vulgatus RND KO = assay: growth AUC normalised to DMSO control (median) (fraction of control); higher = less growth inhibition, active = hit call of the paper
Summary of the method: (§2)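 Anaerobic growth was tracked hourly at OD578 for 24 h in 96-well plates of mGAM seeded at OD578 0.01 with each approved-drug library compound at 20 μM and 1% DMSO. Strains had first been passaged twice overnight without oxygen. Three biological replicates were run. The reported median is the area under the curve, calculated by the trapezoidal rule on curves truncated at entry into stationary phase and normalised to vehicle wells on the same plate.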

P. vulgatus WT = assay: as above
Summary of the method: as §2

[3] = tested on: S. enterica typhimurium WT; assay: as above
Summary of the method: as §2

[4] = tested on: S. enterica typhimurium tolC KO; assay: as above
Summary of the method: as §2
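For growth AUC normalised to DMSO control (median) in this document: active when median AUC fell below 0.1.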

| SMILES | growth AUC normalised to DMSO control [1] | growth AUC normalised to DMSO control (Shigella flexneri) | growth AUC normalised to DMSO control (Vibrio cholerae) | growth AUC normalised to DMSO control [2] | growth AUC normalised to DMSO control (P. vulgatus RND KO) | growth AUC normalised to DMSO control (P. vulgatus WT) | growth AUC normalised to DMSO control [3] | growth AUC normalised to DMSO control [4] |
| --- | --- | --- | --- | --- | --- | --- | --- | --- |
| CC[N+](CC)(CC)CCC(O)(c1ccccc1)C1CCCCC1 (stereo not given) [Tridihexethyl chloride] | 1 | 1.03 | 1.05 | 1 | 1.06 | 1.07 | 1.02 | 0.686 |
| CCN(CCCc1ccccc1)CCCc1ccccc1 [Alverine citrate salt] | 0.985 | 0.966 | 0.841 (active) | 0.971 | 1.02 | 1.03 | 1 | 0.961 |
| CN(C)C(=O)C(CCN1CCC(O)(c2ccc(Cl)cc2)CC1)(c1ccccc1)c1ccccc1 [Loperamide hydrochloride] | 0.997 | 0.972 | 0.981 | 0.988 | 1 | 1.01 | 1 | 0.987 |
| N=C(N)N/N=C/c1c(Cl)cccc1Cl [Guanabenz acetate] | 0.936 (active) | 0.998 | 1.03 | 0.973 | 0.983 | 0.98 | 0.946 | 0.967 |
| CC(C)Cn1cnc2c(N)nc3ccccc3c21 [Imiquimod] | 1.02 | 1.05 | 1.06 | 1.01 | 0.986 | 0.951 | 0.997 | 0.994 |
| CC(C(=O)O)c1ccc(N2Cc3ccccc3C2=O)cc1 (stereo not given) [Indoprofen] | 0.992 | 1.01 | 1.03 | 1.01 | 0.975 | 0.971 | 0.993 | 0.997 |
| CSc1ccc2c(c1)N(CCC1CCCCN1C)c1ccccc1S2 (stereo not given) [Thioridazine hydrochloride] | 0.978 | 1 | 0.957 | 0.975 | 0.88 | 0.796 | 0.99 | 0.957 |
| CCCc1nc2c(C)cc(-c3nc4ccccc4n3C)cc2n1Cc1ccc(-c2ccccc2C(=O)O)cc1 [Telmisartan] | 1 | 1.02 | 1.02 | 1.01 | 0.852 | 0.897 | 0.996 | 0.995 |
| O=C1Cc2cc(CCN3CCN(c4nsc5ccccc45)CC3)c(Cl)cc2N1 [Ziprasidone  hydrochloride monohydrate] | 1.02 | 1.06 | 1.01 | 1 | 1.03 | 1.07 | 1.02 | 1 |
| O=C(CCCN1CCC(O)(c2ccc(Cl)cc2)CC1)c1ccc(F)cc1 [Haloperidol] | 0.976 | 0.966 | 0.97 | 0.966 | 0.965 | 0.963 | 0.998 | 0.962 |
| CN1CCN(c2c(F)cc3c(=O)c(C(=O)O)cn4c3c2SCC4)CC1 [Rufloxacin] | 0.006 (active) | 0.0254 (active) | 0.0252 (active) | 0.0274 (active) | 0.63 | 0.47 | 0.0284 (active) | 0.00853 (active) |
| NC(=O)NC1NC(=O)NC1=O (stereo not given) [Allantoin] | 1 | 0.996 | 1.05 | 0.989 | 0.999 | 1.01 | 0.994 | 0.998 |
| CN(C)c1ccc(O)c2c1C[C@H]1C[C@H]3[C@H](N(C)C)C(=O)C(C(N)=O)=C(O)[C@@]3(O)C(=O)C1=C2O [Minocycline hydrochloride] | 0.00774 (active) | 0.0229 (active) | 0.0305 (active) | 0.0367 (active) | 0.0156 (active) | 0.0185 (active) | 0.0116 (active) | 0.00184 (active) |
| COC(=O)Nc1nc2cc(Sc3ccccc3)ccc2[nH]1 [Fenbendazole] | 0.996 | 1.01 | 0.995 | 1.01 | 1.01 | 1.01 | 1.01 | 0.987 |
| CCN(CC)C(=O)Nc1ccc(OCC(O)CNC(C)(C)C)c(C(C)=O)c1 (stereo not given) [Celiprolol hydrochloride] | 0.995 | 0.992 | 0.99 | 1.01 | 0.997 | 1.01 | 0.994 | 0.994 |
